A selection: hits, their analogues and other compounds. The true share with any hit is near 2.4%.
M1 PAM = human M1 muscarinic receptor positive allosteric modulators, primary screen, CHO-K1 cells, Fluo-8 calcium fluorescence, 1536-well; CHO-K1 hM1, ACh EC20; 0% = ACh EC20, 100% = maximal ACh; activation, % at 3 µM; actives 0.088% (n = 360,000); in the data active = activation above about 19%, passing the limit was not always enough
Target sequence (P11229 whole entry, looked up): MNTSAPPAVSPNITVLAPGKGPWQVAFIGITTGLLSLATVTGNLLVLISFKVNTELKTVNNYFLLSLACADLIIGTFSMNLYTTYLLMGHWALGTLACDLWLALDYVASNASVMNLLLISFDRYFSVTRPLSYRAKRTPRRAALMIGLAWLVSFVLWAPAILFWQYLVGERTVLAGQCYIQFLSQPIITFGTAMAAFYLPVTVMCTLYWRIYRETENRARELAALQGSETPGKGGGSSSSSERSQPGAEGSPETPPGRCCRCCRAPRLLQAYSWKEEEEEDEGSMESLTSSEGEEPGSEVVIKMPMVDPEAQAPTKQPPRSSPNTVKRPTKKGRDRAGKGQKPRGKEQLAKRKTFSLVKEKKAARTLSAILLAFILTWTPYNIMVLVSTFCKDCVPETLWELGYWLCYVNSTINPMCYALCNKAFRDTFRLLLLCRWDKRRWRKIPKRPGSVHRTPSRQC
M1 ag = human M1 muscarinic receptor agonists, primary screen, Fluo-8 calcium fluorescence, CHO-K1 cells, HTS. Muscarinic acetylcholine receptor M1 (Homo sapiens), P11229. CHO-K1 hM1, agonist mode; 0% DMSO, 100% acetylcholine EC100. activation, % at 3 µM. actives 0.33% (n = 360,000). AID 588814, 2011;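 active = activation above the run's mean compound activation plus 3 SD, cut at about 16% in these data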;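 also: peak over basal fluorescence ratio within a 140 s kinetic read after compound addition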
CHO-K1 Ca antag = M1 antagonist counterscreen hit in parental CHO-K1 cells; ATP-induced calcium, Fluo-8 fluorescence; inhibition, % at 3 µM; actives 0.6% (n = 360,000); AID 602250;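 active = inhibition above a per-plate cutoff, the plate's mean sample inhibition plus 3 SD, cut at about 24% in these data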;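 also: 0% = DMSO plus EC80 ATP and 100% = DMSO alone without ATP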
M1 ag parental = counter-screen for M1 agonists: effect in parental CHO-K1 cells | actives 0.48% (n = 360,000) | Fluo-8 calcium fluorescence; scaled to maximal ATP response, vehicle zero | AID 602248, 2012 | activation, % at 3 µM; in the data active = activation above about 15%;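 also: untransfected CHO-K1 host cells lacking M1 receptor as counterscreen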
CHO-K1 Ca PAM = nonselective calcium activators in parental CHO-K1 cells, primary screen, counter-screen for M1 PAM project, cell-based, Fluo-8 calcium fluorescence, full deck, 1536-well | ATP EC20; 0% at ATP EC20, 100% at ATP max | activation, % at 3 µM | actives 0.02% (n = 360,000);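 active = activation above the run cutoff, the mean activation of all test compounds plus 3 SD, cut at about 40% in these data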;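 also: peak over basal fluorescence ratio in a 140 s read after ATP addition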
M1 antag = human M1 muscarinic receptor antagonists, primary screen, CHO-K1 cells, Fluo-8 calcium fluorescence, 1536-well | actives 1.3% (n = 360,000) | Muscarinic acetylcholine receptor M1 (Homo sapiens), P11229 | inhibition, % at 3 µM | CHO-K1 hM1, ACh EC80 antagonist;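 active = percent inhibition above its own plate's cutoff, namely the mean of that plate's compound wells plus 3 SD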;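 also: peak over basal fluorescence ratio during 140 s after agonist addition; 0% = ACh EC80 plus DMSO and 100% = DMSO alone without agonist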
Active calls of the source: *; nt = no result shown.

SMILES | M1 PAM | M1 ag | CHO-K1 Ca antag | M1 ag parental | CHO-K1 Ca PAM | M1 antag
O=c1[nH]c(Cc2cccs2)nc2scc(-c3ccc(Cl)cc3)c12 | -1 | -4 | -2 | 1 | 18 | 7
C#CC[N+]1(CC#Cc2ccccc2)CCCCC1 | 0 | -8 | -19 | 1 | 18 | -4
COc1ccc(CCNC(=O)CSc2nc3[nH]ncc3c(=O)n2-c2ccc(Br)cc2)cc1OC | -4 | 25* | -17 | 0 | 7 | 2
O=C1CCC(=O)N1c1ccc(NC2CCN(Cc3ccccc3)CC2)c([N+](=O)[O-])c1 | -13 | -8 | 2 | 0 | -15 | 13
CC(CN1CCCCC1)OC(=O)c1ccc2c(c1)OCO2 (stereo unspecified) | -7 | -5 | -16 | 1 | 18 | 17
N=C1c2ccccc2CN1c1ccc(S(=O)(=O)N2CCCCC2)cc1 | -24 | -7 | -1 | 2 | -5 | 74*
CCOc1cc2[nH]c(=S)n(Cc3ccc(C)o3)c(=O)c2cc1OCC | 1 | -3 | -4 | 0 | 21 | -1
CCCCCC(=O)NC(=S)Nc1ccc(N2CCCCC2)c(Cl)c1 | 8 | 0 | 9 | 0 | -7 | -12
COc1cc(NC(=O)c2ccccc2)c(OC)cc1NC(=O)CN1CCCCC1 | -8 | -3 | 26* | 0 | -6 | 17
CC(Oc1ccc(Cl)cc1)C(=O)Nc1ccc(S(=O)(=O)N2CCOCC2)cc1 (stereo unspecified) | -3 | 38* | 5 | 36* | 14 | 8
O=C(CNC(=O)c1ccccc1F)NCCc1ccccc1F | -10 | -3 | 6 | 0 | -14 | 28*
CCOC(=O)C1(CCOc2ccccc2)CCN(Cc2ccc(C(=O)OC)cc2)CC1 | -23 | -4 | 1 | 2 | -3 | 42*
Cc1cc(C)c(S(N)(=O)=O)c(C)c1N(C)S(=O)(=O)c1ccccc1 | 10 | -4 | -15 | 2 | 23 | -4
Cc1nn(C)cc1CN(C)C(=O)c1nn2c(c1Br)NC(c1cccs1)CC2C(F)(F)F (stereo unspecified) | 7 | 0 | -2 | 3 | 10 | -11
COc1ccc(OC)c(C(=O)c2coc3ccc(O)c(CN(C)C)c23)c1 | 8 | -7 | -8 | 1 | 14 | -6
COc1ccccc1NC(=S)N1CCc2cc(OC)c(OC)cc2C1 | -1 | -3 | 24* | 0 | -17 | -1
COC(=O)C1=C(C)NC(C)=C(C(=O)OC)C1c1ccc(NC(C)=O)cc1 | -5 | 32* | -15 | 0 | 12 | -12
O=C(OCC(=O)N1CCOCC1)c1ccc2c(c1)OCCO2 | 3 | 0 | 5 | 0 | 11 | -33
NC(=O)N1CCN(CCCN2c3ccccc3Sc3cc(Cl)ccc32)CC1 | -2 | -8 | -1 | 1 | 5 | -1
Cc1c(CCOC(=O)c2ccccc2)sc[n+]1CC(=O)c1ccc(Br)cc1 | -32 | -11 | -6 | 1 | -9 | 77*
Cc1sc2ncnc(NCC(c3ccccc3)N(C)C)c2c1C (stereo unspecified) | -31 | -11 | 7 | 4 | -17 | 57*
NS(=O)(=O)c1ccc(NC(=S)NCCc2ccccc2)cc1 | 10 | -2 | -4 | 0 | 10 | -2
Brc1ccc(-c2c[n+]3c(n2-c2ccccc2)SCC3)cc1 | -26 | -9 | -1 | 0 | -10 | 73*
CC1(C(=O)NCc2ccccc2)CCC(=O)N1CCOc1ccccc1 (stereo unspecified) | -4 | -5 | 27* | 0 | -8 | 13
O=C(Nc1ccccc1)c1cc(S(=O)(=O)Nc2cccnc2)ccc1Cl | 9 | -1 | 17 | 0 | -20 | -20
SMILES | M1 PAM | M1 ag | CHO-K1 Ca antag | M1 ag parental | CHO-K1 Ca PAM | M1 antag
CC(C)N(CCNC(=O)C1CCCN(c2ncnc3c2nc2n3CCCCC2)C1)Cc1ccccc1 (stereo unspecified) | -19 | -6 | 1 | 0 | 3 | 38*
CCC(C)NCCOCCOc1cc(C)c(Cl)c(C)c1 (stereo unspecified) | -25 | -7 | -1 | 1 | 10 | 54*
COc1ccc(CN2C(=O)C(CC(=O)NCCCCc3ccccc3)CC(C(=O)N(C)C)=C2C)cc1 (stereo unspecified) | -17 | 53* | -8 | -1 | 17 | -9
OCC1CCCN(c2nc(CN3CCCCC3)nc3scc(-c4ccccc4)c23)C1 (stereo unspecified) | -4 | -10 | -4 | 1 | 21 | 2
Cc1sc2ncnc(NCCCO)c2c1C | -7 | 0 | 7 | 0 | -8 | 14
Cc1nn(-c2cc(Cl)ccc2Cl)c(C)c1C(=O)O | 6 | -2 | -3 | 0 | 11 | -15
CC1CN(C(=O)COC(=O)/C=C/c2ccccc2)CC(C)O1 (stereo unspecified) | -14 | -1 | 4 | 0 | -6 | 29*
OC(CCN1CCOCC1)(c1ccc(Cl)cc1)C1CCCCC1 (stereo unspecified) | -26 | -8 | 0 | 0 | 7 | 82*
COCCCNC(=O)c1sc2ncn(CC(=O)Nc3ccc(C)c(Cl)c3)c(=O)c2c1C | 2 | -3 | -19 | 5 | 40* | -10
CCN=C1SC(CC(=O)NCC)C(=O)N1CC (stereo unspecified) | 0 | 0 | 15 | 0 | -5 | -26
O=C(c1cc(C(=O)N2CCOCC2)c2nc3ccccc3n2c1)c1cc(Cl)cc(Cl)c1O | 7 | 0 | -13 | 3 | 22 | -9
Cc1ccc(OCCOCCNC(C)C)c(Br)c1 | -1 | -6 | -8 | 0 | 20 | -28
C/C(=N\NC(=O)COc1ccccc1[N+](=O)[O-])c1cccs1 | 5 | -5 | 0 | 1 | 11 | -5
CC(=O)C1=C(C)NC(=S)NC1c1cc([N+](=O)[O-])ccc1O (stereo unspecified) | 8 | -1 | -7 | 17* | 0 | -12
c1ccc(COc2ccc(CNCc3cccnc3)cc2)cc1 | -32 | -12 | -8 | 3 | 24 | 31*
COc1cccc(/C=N/NC(=O)c2cc(-c3ccccn3)nc3ccccc23)c1O | -11 | -5 | -16 | 4 | 4 | 37*
COc1ccc(OC)c(CNc2ncc(-c3cccc([N+](=O)[O-])c3)n2C)c1 | -29 | -9 | -8 | 1 | 12 | 45*
CC1Cc2c([nH]c(=O)n(-c3ccccc3)c2=O)O1 (stereo unspecified) | 15 | 0 | -13 | 1 | 23 | -17
CCOc1ccccc1NC1=CC(=O)CC(c2ccccc2)C1 (stereo unspecified) | 5 | -1 | 7 | 0 | -3 | -35

Bioassay records: PubChem, The Scripps Research Institute Molecular Screening Center
